Source: PubChem
Rows were chosen to be rich in hits. Some 7% of all compounds tested hit in one or more screens of this group.
S2 tox – reduces viability in counter-screen for ATXN expression inhibitors; Potency, µM (highest dose often 56.7 µM), hits mostly cytotoxic; S2 cells (HEK-293 line with an ATXN2-luciferase reporter) viability, CellTiter-Fluor protease fluorescence, 24 h; 0.49% of 400,000 active; further: potency means the concentration at half of the fitted maximal effect; nearly all actives have a fitted effect of over 40% in size
DRD3 agonist – activates the human D3 dopamine receptor | P35462 | D3R DiscoveRx beta-arrestin cells, luminescence, 90 min | max activation, % | 0.58% of 410,000 active | AID 652048; in the data active means max activation above about 30%; further: 0% is about no effect
Target sequence (P35462 whole entry, looked up): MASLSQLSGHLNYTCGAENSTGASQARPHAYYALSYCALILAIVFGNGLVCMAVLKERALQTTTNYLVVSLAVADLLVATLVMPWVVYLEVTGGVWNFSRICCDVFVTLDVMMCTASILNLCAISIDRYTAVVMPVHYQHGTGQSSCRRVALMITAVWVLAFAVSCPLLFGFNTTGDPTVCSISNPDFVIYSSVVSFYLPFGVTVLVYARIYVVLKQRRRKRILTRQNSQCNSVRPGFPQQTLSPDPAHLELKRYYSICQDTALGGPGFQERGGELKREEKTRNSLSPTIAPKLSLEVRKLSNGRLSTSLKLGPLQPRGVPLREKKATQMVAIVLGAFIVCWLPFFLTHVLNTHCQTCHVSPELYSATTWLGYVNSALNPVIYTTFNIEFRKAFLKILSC
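Cells at 1500/well, incubated overnight, then treated with pinned compounds (dopamine as control) for 90 min at 37 degrees C. DiscoveRx reagent added for 30 - 60 minutes at room temperature; luminescence read.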
a7 integrin act – integrin-mediated muscular dystrophy alleviation activation; alpha7betagal myoblasts, beta-gal FDG fluorescence, 48 h; Potency, µM (titrated, usually from 38.3 µM), inactives show top-dose activation, hits mostly activators; 0.064% of 350,000 active; AID 624291;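 further: potency means the concentration at half of the fitted maximal effect; 100% = response of the positive control SU9516; nearly all actives have a fitted effect of over 60% in size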
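Alpha7betagal+/- myoblasts (passage 13) were plated 16-24 hr, then exposed to compounds (1:260 dilution of DMSO stock) for 48 hours at 37C. After MPER lysis, β-galactosidase reporter activity was read as FDG fluorescence (ex 480/em 540) after 30 minutes.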
ATXN2 expr inh – inhibitors of ATXN2 expression. 0.72% of 360,000 active. Potency, µM (highest dose often 57 µM), for inactives: at the top dose activity change, negative = inhibition, actives largely listed as inhibitors. HEK-293 ATXN2-luciferase reporter, luminescence, 24 h. AID 1745845; further: potency means the concentration at half of the fitted maximal effect; on the % scale 0 is the no-effect control and ±100 the full control effect; nearly all actives have a fitted effect of over 55% in size
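ATXN2-luciferase reporter cells (luciferase flanked by upstream and downstream ATXN2 gene portions) were treated 24 h at 37 °C with compounds at up to 57 uM. SteadyGlo luminescence gave expression; GF-AFC fluorescence gave viability.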
IL1B secr inh – blocks inflammasome-driven IL-1 beta release. THP-1 LPS/ATP IL-1B secretion, AlphaLISA, 16 h; active compounds read low. activity change, % at 57.5 µM. 4.7% of 360,000 active. AID 743279; in the data active means activity change below about -50%; inconclusive means mostly about -30% to -49%; further: on the % scale 0 is the no-effect control and ±100 the full control effect
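THP-1 cells pretreated 1 hr with compounds (up to 57.5 uM final), then stimulated with LPS (250 ng/mL final) plus ATP (1.25 mM final); secreted IL-1B measured by AlphaLISA after 16 hr, decreased signal indicating inhibition.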
DRD3 antagonist – blocks the human D3 dopamine receptor; 2.5% of 360,000 active; max response, negative = inhibition, %; P35462; D3R cells, DiscoveRx beta-arrestin luminescence, antagonist mode; active compounds read low; in the data active means max response below about -50%; inconclusive means no clear call, values can overlap the other calls; further: on the % scale 0 is the no-effect control and ±100 the full control effect
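Cells plated overnight at 1500 cells/well, then exposed to library compounds with dopamine controls for 90 minutes at 37 degrees C. DiscoveRx reagent added for 30–60 minutes at room temperature; luminescence read, quantitative HTS format.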
Active calls of the source: *; i = inactive; u = inconclusive; x = no result shown; [ ] = dose if it differs, or a comment. Unless noted, the call rests on the fitted dose curve; in most records, active means well fitted curve in the direction sought with a large enough effect; inconclusive means small, poorly fitted or top-dose-only effect, or another doubt; inactive means no such curve, though single readings can be large; an effect the other way counts as inactive or inconclusive.

SMILES | S2 tox | DRD3 agonist | a7 integrin act | ATXN2 expr inh | IL1B secr inh | DRD3 antagonist
CCOC(=O)/C(=C/c1ccc(OC)cc1)NC(=O)c1ccco1 | i | 4 | -21% | 19% | 4 | 12
O=C(c1ccco1)c1n[nH]nc1-c1ccccc1 | i | -2 | 6% | -1% | 25 | -70*
Nc1c(C(=O)NC2CC2)sc2nc3c(c(-c4ccco4)c12)CC/C3=C/c1ccco1 | i | -3 | -9% | 5% | -75* | -10
O=C(NCc1ccc(F)cc1)C(c1ccncc1)N(C(=O)c1csnn1)C1CC1 (stereo not drawn) | i | -4 | 8% | -18% | 15 | 3
COc1ccc(C(C)=O)cc1Cn1c(C)c(C(=O)NCc2cccc(C(F)(F)F)c2)sc1=O | i | 0 | x | -18% | -22 | 33
CC(=O)c1ccc(N2CCN(S(=O)(=O)c3cc(-c4noc(C)n4)ccc3C)CC2)cc1 | i | -9 | x | -3% | x | x
CC1(C(=O)NCc2ccccc2)CSCC(=O)N1Cc1ccco1 (stereo not drawn) | x | 4 | x | x | 13 | -6
O=C(CN1CCN(c2ccc(O)cc2)CC1)NCC(=O)Nc1ccc(F)c(F)c1F | i | 1 | -22% | x | -4 | -1
CN(c1ccccc1)c1ccc(/C=N/N2CCOCC2)cc1 | i | -1 | 5% | 18% | -17 | -52*
O=C(NCCCN1CCCC1=O)c1cccc(N2CCCC2=O)c1 | i | -5 | -18% | -10% | -5 | -1
CC(C)Oc1ccc(C(=O)CCN2CCCCC2)cc1 | i | -5 | -54% | u | -30 | -78*
COc1cccc(CNC(=O)Cn2c(=O)oc3cc(S(=O)(=O)N4CCC(C)CC4)ccc32)c1 | i | -11 | x | -11% | x | x
CCOc1ccc(N(CC(=O)NC2CCCC2)C(=O)CCC(=O)Nc2nccs2)cc1 | i | 7 | -2% | 5% | -52* | 1
COc1cc2c(cc1NC(=O)CSc1ccc(C)cc1)oc1ccccc12 | i | 14 | -1% | -3% | -3 | 11
CCCS(=O)(=O)N1CCC(n2c(C)nc3cccnc32)CC1 | i | -5 | x | -9% | x | x
Cc1cc2cccc(C)c2nc1SCC(=O)NCC1CCCO1 (stereo not drawn) | i | 3 | -9% | -3% | -9 | 7
O=C(O)c1cnn(-c2nc(-c3cccc([N+](=O)[O-])c3)cs2)c1C(F)(F)F | i | -12 | 26% | 9% | 1 | 1
O=C(Nc1cccnc1)c1ccc(CN2CCc3ccccc3C2)cc1 | i | -13 | -12% | -23% | 0 | -74*
O=C(Nc1nccs1)c1ncc(Cl)c(Cl)c1Cl | i | -6 | -63% | -14% | -56* | -5
COc1cccc(OC)c1OCCNCCO | i | -3 | 3% | -1% | 7 | -12
CCN(c1ccccc1)S(=O)(=O)c1ccc(NC(=O)c2nc(SC(C)C)ncc2Cl)cc1 | u | 3 | x | -13% | x | x
COCCCNC(=O)CSc1nc2cc3c(cc2c(=O)n1CCCCCC(=O)NCc1ccc2c(c1)OCO2)OCO3 | x | 3 | x | x | x | x
O=C1c2cccnc2C(O)N1Cc1ccc(F)cc1 (stereo not drawn) | i | 4 | 14% | 7% | -16 | -66*
CCc1n[nH]c(=S)n1/N=C/c1ccc(-c2ccc(Br)cc2)o1 | u | 0 | 17% | x | 36 | -146*
CNc1oc(-c2ccc(Cl)cc2)nc1P(=O)(c1ccccc1)c1ccccc1 | i | 12 | -3% | -21% | -61* | -7
SMILES | S2 tox | DRD3 agonist | a7 integrin act | ATXN2 expr inh | IL1B secr inh | DRD3 antagonist
O=c1cc(-c2ccccc2Cl)oc2cccc(O)c12 | i | 4 | -11% | 5% | 15 | 0
COc1ccc(-n2cc(CN(C)C3CCOCC3)c(-c3cccc(F)c3)n2)cc1 | i | -3 | -40% | -11% | -12 | 11
Cc1ccc(/C(O)=C/C(=O)C(=O)NNC(=O)C(O)(c2ccccc2)c2ccccc2)cc1 | i | 4 | -7% | 2% | 0 | -88*
CCOP(=O)(OCC)/C(C#N)=C(\O)c1ccc(OC)cc1 | i | -6 | -34% | -5% | 5 | 0
O=C(Cn1c(=O)n(-c2ccccc2Cl)c(=O)c2sc3ccccc3c21)N1CCCC1 | u | 2 | x | -10% | x | x
O=C(COC(=O)c1ccc(Br)o1)NCc1ccc2c(c1)OCO2 | i | 0 | -2% | -10% | 10 | -18
COc1ccc(Cc2nc3c4c(ncn3n2)Oc2c(ccc3ccccc23)C4c2ccc(OC)c(OC)c2)cc1 (stereo not drawn) | i | 5 | -15% | 0% | 2 | 20
Cc1ccsc1/C=C(\C#N)C(=O)NCCCN1CCOCC1 | i | 1 | 33% | x | -18 | 10
O=C(Oc1cccc(Nc2ncnc3ccccc23)c1)c1ccccc1Cl | i | 40* | -12% | -9% | 6 | -24
O=C(NCC(c1ccc(F)cc1)N1CCOCC1)c1nn(-c2ccccc2)c(=O)c2ccccc12 (stereo not drawn) | i | -24 | -21% | -11% | 27 | -83*
Fc1cccc(/C=N/Nc2ncnc3nc[nH]c23)c1 | i | 3 | -12% | 41% | -97* | 3
O=C(NCC(c1ccc(F)cc1)N1CCOCC1)c1ccc(-c2ccccc2)cc1 (stereo not drawn) | i | 0 | u | -22% | -11 | -9
CC(=O)n1cc([C@H]2C=C(C(=O)N3CCN(Cc4ccc5c(c4)OCO5)CC3)O[C@@H](OCc3ccc(CO)cc3)C2)c2ccccc21 | u | -31 | -7% | u | -62* | 0
Cc1cc(NC(=O)C2CCN(S(=O)(=O)c3cnc[nH]3)CC2)ccc1Br | i | 1 | 10% | -12% | -57* | 1
COc1cc2nc(N(CCCN(C)C)C(=O)c3ccc(S(=O)(=O)N4CCc5ccccc54)cc3)sc2cc1OC | i | -4 | -45% | -14% | -101* | -4
COc1cc(C(=O)N/C(=C\c2cn(C)c3ccccc23)C(=O)NCCN2CCOCC2)cc(OC)c1OC | i | -5 | -4% | -4% | 29 | -7
CC1c2ccccc2SC(CCCN(C)C)c2ccccc21 (stereo not drawn) | i | -7 | -51% | 4% | -52* | u
Cc1cc[n+](CC(=O)N2CCCc3ccccc32)cc1 | i | -26 | -20% | -27% | 0 | -66*
CCOC(=O)CSc1nnc(NCC(=O)OC)c(=O)[nH]1 | u | -14 | -5% | -11% | -29 | -56*
CCCCc1c(-c2ccccc2OC)ncn1CCc1cccc(OC)c1 | 32µM* | 5 | x | u | -69* | 4
